Laboratory results from the supplement of paper PMC8975748.
Where a name gives a salt, the structure may show the parent alone. ± gives the standard deviation of the averaged measurements.

Legend:
[1] = test system: Saccharomyces cerevisiae BY4741 SeMeCo community; assay: mean cell size (pixel area) (pixels); higher = larger cells; details: 10 µM; 24 h; SM minimal medium
In short: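 Harmony analysis of automated confocal images of paraformaldehyde-fixed yeast gave the mean cell pixel area per well. The yeast was a Saccharomyces cerevisiae BY4741 community carrying four plasmids, each with a fluorescent marker and each complementing one auxotrophy, incubated for 24 h in SM medium containing drug at a final 10 µM in 384-well plates. Results are averaged over 3 replicates. Same SeMeCo high-content imaging drug screen: Selleck FDA-approved drugs at 10 µM, 24 h in SM medium, 384-well plates, 3 replicates.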

[2] = test system: Saccharomyces cerevisiae BY4741 SeMeCo community; assay: z-score of prototroph abundance vs DMSO median; higher = larger share of this subpopulation than in DMSO controls; details: 10 µM; 24 h; SM minimal medium; subpopulation (auxotrophy): Prototroph
In short: (§1)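 Four plasmids, each restoring a single auxotrophy and encoding a distinct fluorescent protein, were carried by a Saccharomyces cerevisiae BY4741 community. After overnight growth to OD600 1.0 and dilution to 0.3, 70 µl per well was grown for 24 h in minimal SM medium on 384-well plates acoustically predosed with library drugs at 10 µM final. Following paraformaldehyde fixation, automated confocal microscopy was used, with single-auxotroph fluorescent strains defining thresholds and autofluorescence correction. Subpopulation abundance was then scored as a z-score against the vehicle-well median.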

[3] = test system: Saccharomyces cerevisiae BY4741 SeMeCo community; assay: z-score of subpopulation abundance vs DMSO median, subpopulation auxotrophic for M; higher = larger share of this subpopulation than in DMSO controls; details: 10 µM; 24 h; SM minimal medium; subpopulation (auxotrophy): M
In short: as §1

[4] = test system: Saccharomyces cerevisiae BY4741 SeMeCo community; assay: z-score of subpopulation abundance vs DMSO median, subpopulation auxotrophic for L; higher = larger share of this subpopulation than in DMSO controls; details: 10 µM; 24 h; SM minimal medium; subpopulation (auxotrophy): L
In short: as §1

[5] = test system: Saccharomyces cerevisiae BY4741 SeMeCo community; assay: z-score of subpopulation abundance vs DMSO median, subpopulation auxotrophic for U; higher = larger share of this subpopulation than in DMSO controls; details: 10 µM; 24 h; SM minimal medium; subpopulation (auxotrophy): U
In short: as §1

[6] = test system: Saccharomyces cerevisiae BY4741 SeMeCo community; assay: z-score of subpopulation abundance vs DMSO median, subpopulation auxotrophic for H; higher = larger share of this subpopulation than in DMSO controls; details: 10 µM; 24 h; SM minimal medium; subpopulation (auxotrophy): H
In short: as §1

[7] = test system: Saccharomyces cerevisiae BY4741 SeMeCo community; assay: z-score of subpopulation abundance vs DMSO median, subpopulation auxotrophic for LU; higher = larger share of this subpopulation than in DMSO controls; details: 10 µM; 24 h; SM minimal medium; subpopulation (auxotrophy): LU
In short: as §1

[8] = test system: Saccharomyces cerevisiae BY4741 SeMeCo community; assay: z-score of subpopulation abundance vs DMSO median, subpopulation auxotrophic for LM; higher = larger share of this subpopulation than in DMSO controls; details: 10 µM; 24 h; SM minimal medium; subpopulation (auxotrophy): LM
In short: as §1

[9] = test system: Saccharomyces cerevisiae BY4741 SeMeCo community; assay: z-score of subpopulation abundance vs DMSO median, subpopulation auxotrophic for HM; higher = larger share of this subpopulation than in DMSO controls; details: 10 µM; 24 h; SM minimal medium; subpopulation (auxotrophy): HM
In short: as §1

[10] = test system: Saccharomyces cerevisiae BY4741 SeMeCo community; assay: z-score of subpopulation abundance vs DMSO median, subpopulation auxotrophic for HU; higher = larger share of this subpopulation than in DMSO controls; details: 10 µM; 24 h; SM minimal medium; subpopulation (auxotrophy): HU
In short: as §1

[11] = test system: Saccharomyces cerevisiae BY4741 SeMeCo community; assay: z-score of subpopulation abundance vs DMSO median, subpopulation auxotrophic for UM; higher = larger share of this subpopulation than in DMSO controls; details: 10 µM; 24 h; SM minimal medium; subpopulation (auxotrophy): UM
In short: as §1

[12] = test system: Saccharomyces cerevisiae BY4741 SeMeCo community; assay: z-score of subpopulation abundance vs DMSO median, subpopulation auxotrophic for HL; higher = larger share of this subpopulation than in DMSO controls; details: 10 µM; 24 h; SM minimal medium; subpopulation (auxotrophy): HL
In short: as §1

[13] = test system: Saccharomyces cerevisiae BY4741 SeMeCo community; assay: z-score of subpopulation abundance vs DMSO median, subpopulation auxotrophic for HLU; higher = larger share of this subpopulation than in DMSO controls; details: 10 µM; 24 h; SM minimal medium; subpopulation (auxotrophy): HLU
In short: as §1

[14] = test system: Saccharomyces cerevisiae BY4741 SeMeCo community; assay: z-score of subpopulation abundance vs DMSO median, subpopulation auxotrophic for HLM; higher = larger share of this subpopulation than in DMSO controls; details: 10 µM; 24 h; SM minimal medium; subpopulation (auxotrophy): HLM
In short: as §1

[15] = test system: Saccharomyces cerevisiae BY4741 SeMeCo community; assay: z-score of subpopulation abundance vs DMSO median, subpopulation auxotrophic for HUM; higher = larger share of this subpopulation than in DMSO controls; details: 10 µM; 24 h; SM minimal medium; subpopulation (auxotrophy): HUM
In short: as §1

[16] = test system: Saccharomyces cerevisiae BY4741 SeMeCo community; assay: z-score of subpopulation abundance vs DMSO median, subpopulation auxotrophic for LUM; higher = larger share of this subpopulation than in DMSO controls; details: 10 µM; 24 h; SM minimal medium; subpopulation (auxotrophy): LUM
In short: as §1

[17] = test system: Saccharomyces cerevisiae BY4741 SeMeCo community; assay: z-score of subpopulation abundance vs DMSO median, subpopulation auxotrophic for HLUM; higher = larger share of this subpopulation than in DMSO controls; details: 10 µM; 24 h; SM minimal medium; subpopulation (auxotrophy): HLUM
In short: as §1

Structure (SMILES)	mean cell size [1]	z-score of prototroph abundance [2]	z-score of subpopulation abundance [3]	z-score of subpopulation abundance [4]	z-score of subpopulation abundance [5]	z-score of subpopulation abundance [6]	z-score of subpopulation abundance [7]	z-score of subpopulation abundance [8]	z-score of subpopulation abundance [9]	z-score of subpopulation abundance [10]	z-score of subpopulation abundance [11]	z-score of subpopulation abundance [12]	z-score of subpopulation abundance [13]	z-score of subpopulation abundance [14]	z-score of subpopulation abundance [15]	z-score of subpopulation abundance [16]	z-score of subpopulation abundance [17]
CCOC(=O)C1=C(C)NC(C)=C(C(=O)OCC)C1c1ccccc1/C=C/C(=O)OC(C)(C)C [Lacidipine]	12.5 ± 0.14	0.54	3.48	1.08	-3.36	1.2	-2.51	1.6	1.9	-2.93	-2.61	-0.42	-0.94	1.17	-0.96	-1.16	-0.21
NC(=NCCCCCCN=C(N)N=C(N)Nc1ccc(Cl)cc1)N=C(N)Nc1ccc(Cl)cc1 [Chlorhexidine?2HCl]	11.38 ± 0.084	1.92	-3.42	0.63	-2.8	2.59	-1.64	0.28	-2.23	0.25	–	2.14	3.88	0.93	-0.7	2.03	4.27
CN1CCC(=C2c3ccccc3C=Cc3ccccc32)CC1 [Cyproheptadine hydrochloride]	12.61 ± 0.097	0.23	-0.18	0.25	0.43	-0.32	0.02	-0.35	-0.58	-0.56	-0.25	-0.02	-0.31	-0.45	-0.68	-0.73	-0.08
CC1=C(C(=O)OC(C)C)C(c2cccc([N+](=O)[O-])c2)C(C(=O)OC2CN(C(c3ccccc3)c3ccccc3)C2)=C(N)N1 (centres undefined) [Azelnidipine]	12.5 ± 0.34	-0.48	-0.27	-0.9	0.39	0.22	0.86	-0.63	0.77	1.39	0.01	-0.34	-0.12	0.09	0.26	0.01	-0.49
CN(C)C[C@@H]1CCn2cc(c3ccccc32)C2=C(C(=O)NC2=O)c2cn(c3ccccc23)CCO1	12.64 ± 0.084	-0.66	-0.34	1.34	0.49	1.52	1.13	0.82	0.28	-0.03	-0.29	–	1.21	0.91	-0.43	0.63	0.34
NC(=O)N1c2ccccc2CC(=O)c2ccccc21 [Oxcarbazepine]	12.4 ± 0.25	0.37	-0.31	-0.68	0.16	-0.49	-0.37	0.14	0	0.16	0.07	-0.1	-0.11	-1.13	0.19	0.55	0.1
COCCCC/C(=N\OCCN)c1ccc(C(F)(F)F)cc1 [Fluvoxamine maleate]	12.3 ± 0.13	0.26	0.23	0.54	-0.51	-0.64	-0.03	0.51	-0.09	-0.5	-0.21	-0.26	-0.3	-0.76	0.06	0.15	-0.43
COc1nc2ccc(Br)cc2cc1[C@@H](c1ccccc1)[C@@](O)(CCN(C)C)c1cccc2ccccc12 [Bedaquiline fumarate]	11.2 ± 0.16	-1.58	-0.55	-0.13	0.97	1.1	0.86	0.49	0.33	1.44	4.1	0.4	0.68	-0.14	1.74	3.68	1.29
N#C/C(=C1/SC[C@@H](c2ccc(Cl)cc2Cl)S1)n1ccnc1 [Luliconazole]	12 ± 0.31	-8.67	-2.68	-1.35	-0.31	18.4	0.85	1.33	7.54	10.5	11.7	4.75	5.26	16.8	10.6	4.52	11.1
Nc1nc2ccc(OC(F)(F)F)cc2s1 [Riluzole]	12.6 ± 0.14	0.62	-0.49	0.43	-0.8	-0.43	0.41	0.35	-0.84	-1.39	–	-0.55	-0.57	0.67	-0.82	-0.13	0.8
COc1ccnc(C[S+]([O-])c2nc3cc(-n4cccc4)ccc3[nH]2)c1C (centres undefined) [Ilaprazole]	12.6 ± 0.45	-0.51	-0.98	2.44	-1.42	4.64	0	0.85	0.96	-0.45	-1.96	3.84	0.92	1.1	-1.45	-0.52	0.68
CC[C@H](C)[C@H](N)C1=N[C@H](C(=O)N[C@@H](CC(C)C)C(=O)N[C@H](CCC(=O)O)C(=O)N[C@H](C(=O)N[C@H]2CCCCNC(=O)[C@H](CC(N)=O)NC(=O)[C@@H](CC(=O)O)NC(=O)[C@H](Cc3cnc[nH]3)NC(=O)[C@@H](Cc3ccccc3)NC(=O)[C@H]([C@@H](C)CC)NC(=O)[C@@H](CCCN)NC2=O)[C@@H](C)CC)CS1 [Bacitracin]	12 ± 0.24	-2.14	-0.01	1.05	0.29	3.13	0.64	1.28	1.2	2.07	0.03	3.67	3.61	1.35	1.59	0.84	1.51
CCCN(CCc1cccs1)[C@H]1CCc2c(O)cccc2C1 [Rotigotine]	12.6 ± 0.31	0.61	0.93	0.33	-1.74	-0.04	-0.93	1.22	1.47	-1.03	-1.79	0.46	-0.16	-0.19	-0.69	-0.27	-0.54
O=C(O)c1cccnc1Nc1cccc(C(F)(F)F)c1 [Niflumic acid]	12.9 ± 0.17	-0.15	0.7	-0.68	0.51	-0.77	0.28	-0.15	-0.03	-0.46	–	-0.39	-0.64	0.59	-0.49	0.4	-0.43
